Data: PubChem BioAssay (NCI)
This is part of a sample that, as a whole, favours compounds with a hit. Of some 83,000 tested, about 20% had one in any assay.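 Treatment: one concentration, 48 hours, 96-well format. Scoring: percent growth, with anything below 10 considered active.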 Unmarked numbers belong to inactive results. Calls of active or inactive are those of the source.

tested on: HL-60(TB) leukemia; experiment: NCI-60 one-dose screen, 48 h (100 = growth as untreated, 0 = no growth, -100 = all killed); settings: 10 µM unless noted

**Q.** How did the growth turn out when `COc1ccc2c(OCc3nnc4ccc(-c5ccccc5)nn34)ccnc2c1` was run?
**A.** 106% [2.5 µM]

**Q.** Which growth does the source give for `COc1cc(NCCCN(CC(C)C)C2CCCC2)c2ncccc2c1` here?
**A.** 22.5%

**Q.** For `CN(C)c1ccc(-c2ccc(-c3ccc(C(=N)N)c(F)c3)s2)cc1`, which growth is on record?
**A.** -46.1% (active)

**Q.** How did the growth turn out when `COC(=O)c1cc(-c2ccc(OC)c(OC)c2)[nH]c1N/N=C/c1c(Cl)cccc1Cl` was run?
**A.** 3.48% (active)

**Q.** How did the growth turn out when `C=C(C=O)C1CCC2(C(=O)O)CCC3(C)C(CCC4C5(C)CCC(O)C(C)(C)C5CCC43C)C12` (stereo not given) was run?
**A.** 6.38% (active)

**Q.** For `CCCCC1COc2cccc3c2N1C=C/C3=C\C(=O)N(C)c1ccccc1` (stereo not given), which growth is on record?
**A.** 9.39% (active)

**Q.** With `O=C(Nc1ccc(Cl)cc1)Nc1nc2ccc(OC(F)(F)F)cc2o1` as the molecule, how does the growth read?
**A.** 83.3%

**Q.** How did the growth turn out when `Cl.[Pt].[c-]1ccccc1-c1ccccn1.c1ccc(P(c2ccccc2)C([PH+](c2ccccc2)c2ccccc2)[PH+](c2ccccc2)c2ccccc2)cc1` was run?
**A.** 7.19% (active)

**Q.** How did the growth turn out when `Cc1ccc(-c2ccc(/C=C(\C#N)c3nc(-c4ccco4)cs3)o2)cc1` was run?
**A.** 101%

**Q.** Which growth does the source give for `COc1ccccc1CNCCCN1C(=O)c2ccc3c4c(ccc(c24)C1=O)C(=O)N(CCCNCCCCN)C3=O` here?
**A.** -42% (active)

**Q.** `CC(=O)N1N=C(c2ccc(F)cc2)CC1c1sc(N(C)Cc2ccccc2)nc1Cl` (stereo not given) was tested. Which growth did it give?
**A.** 109%

**Q.** How did the growth turn out when `C#CCOC(=O)C(N)CSSCC(N)C(=O)O` (stereo not given) was run?
**A.** 120%

**Q.** How did the growth turn out when `Nc1ccc2c(c1)C(=O)c1cc(Cl)c(Cl)cc1-2` was run?
**A.** 76.2%

**Q.** `COCc1nc2ccccc2[nH]1` was tested. Which growth did it give?
**A.** 96.5%

**Q.** How did the growth turn out when `O=C(Nc1ccc(N2CCNCC2)cc1)c1[nH]ncc1Nc1ncnc2sc3c(c12)CCC3` was run?
**A.** -49.6% (active)
